Active and inactive are the calls of the source. How the source made its calls: active means hit-call score of the fitted dose curve at least 0.9, where 1 is the maximum; inactive means score below 0.9.
molecular target: Paired box protein Pax-6 (Homo sapiens) (UniProt P26367); assay: ATG_Pax6_CIS: Attagene CIS-FACTORIAL HepG2 Assay for human Paired Box 6 (PAX6) (AID 2282956); conditions: HepG2 CIS-FACTORIAL PAX6 reporter transcription, RNA readout; actives raise or lower the signal
Description: ATG_CIS is a cell-based, multiplexed-readout assay that uses HepG2, a human liver cell line, with measurements taken at 24 hours after chemical dosing in a 24-well plate.ATG_Pax6_CIS is one of 52 assay component(s) measured or calculated from the ATG_CIS assay. It is designed to make measurements of mRNA induction, a form of inducible reporter, as detected with fluorescence intensity signals by Reverse transcription polymerase chain reaction (RT-PCR) and Capillary electrophoresis technology.Data from the assay component ATG_Pax6_CIS was analyzed into 1 assay endpoint. This assay endpoint, ATG_Pax6_CIS, was analyzed with bidirectional fitting relative to DMSO as the negative control and baseline of activity. Using a type of inducible reporter, measures of mRNA for gain or loss-of-signal activity can be used to understand the reporter gene at the transcription factor-level as they relate to the gene PAX6. Furthermore, this assay endpoint can be referred to as a primary readout, because this assay has produced multiple assay endpoints where this one serves a reporter gene function. To generalize the intended target to other relatable targets, this assay endpoint is annotated to the dna binding intended target family, where the subfamily is paired box protein.
Human liver HepG2 cells are transiently transfected with multiple reporter transcription units (MRTUs) in 6-well plates using FuGene 6 reagent (Roche; 3 ml FuGene/1 mg DNA). The MRTU constructs are regulated by a cis-regulating element (promoter). […] A major difference between the CIS and TRANS system is that in CIS activities of endogenous TFs are measured, whereas the TRANS assay evaluates changes in activities of exogenous, chimeric NR-Gal4 proteins. […] At the end of 24 hour incubation, total RNA was isolated using TriZol reagent (Invitrogen). The isolated RNA is then reverse-transcribed using oligo(dT) primer and Mo-MLV reverse transcriptase (Invitrogen) with DNAse I (Ambion) treatment for 30 min. The one-tenth of the produced cDNA was amplified by PCR using Taq DNA polymerase (Invitrogen) and two reporter sequence-specific primers. The PCR products were fluorescently labeled by primer extension with 6-arboxyfluorescein (6-FAM) 5'-labeled reporter sequence-specific primer (2 min at 95 C, 20 s at 68 C and 10 min at 72 C) and these products were digested with 5U of HpaI (New England Biolabs) for 2h at 37 C. The fragments were purified using Qiaquick PCR columns (Qiagen), analyzed on an ABI 3130xL genetic analyzer (Applied Biosystems) with peak positions identified by using a set of X-rhodamine (ROX)-labeled MapMarker1000 molecular weight standards (BioVentures). The raw capillary electrophoresis data was processed using Attagraph software (Attagene).

Sequence of Paired box protein Pax-6 (Homo sapiens) (P26367 whole entry, looked up): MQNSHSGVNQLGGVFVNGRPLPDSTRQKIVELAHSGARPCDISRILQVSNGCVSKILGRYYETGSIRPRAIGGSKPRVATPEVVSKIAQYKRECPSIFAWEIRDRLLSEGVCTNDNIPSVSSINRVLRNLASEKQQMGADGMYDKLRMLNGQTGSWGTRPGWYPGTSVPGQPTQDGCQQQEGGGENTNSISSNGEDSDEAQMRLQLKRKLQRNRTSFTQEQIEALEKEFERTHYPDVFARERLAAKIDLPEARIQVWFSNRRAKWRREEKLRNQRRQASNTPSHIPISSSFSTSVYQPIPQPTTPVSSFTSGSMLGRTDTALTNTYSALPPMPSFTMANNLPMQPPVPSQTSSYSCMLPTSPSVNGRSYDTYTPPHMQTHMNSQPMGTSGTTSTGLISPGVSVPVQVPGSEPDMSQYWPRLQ

Structure (SMILES)	outcome	AC50
O=C(O)Cc1c(Cl)ccc(Cl)c1Cl	inactive	
C=C(C)CCO	inactive	
CCO[Si](CCCN=C=O)(OCC)OCC	inactive	
CC[C@H]1OC(=O)[C@H](C)[C@@H](O[C@H]2C[C@@](C)(OC)[C@@H](O)[C@H](C)O2)[C@H](C)[C@@H](O[C@@H]2O[C@H](C)C[C@H](N(C)C)[C@H]2O)[C@](C)(O)C[C@@H](C)C(=NOCOCCOC)[C@H](C)[C@@H](O)[C@]1(C)O	inactive	
O=Cc1ccc(CO)o1	inactive	
NC(=O)NNC(N)=O	inactive	
CC(C)(Oc1ccc(C2CC2(Cl)Cl)cc1)C(=O)O (stereo not given)	inactive	
c1cc(N(CC2CO2)CC2CO2)ccc1OCC1CO1 (stereo not given)		46.4 µM (active)
NC(=O)OCC(COC(N)=O)c1ccccc1	inactive	
COC(=O)C1=C(C)NC(C)=C(C(=O)OCC(C)C)C1c1ccccc1[N+](=O)[O-] (stereo not given)	inactive	
Cc1ccc2c(c1)C(=O)c1ccccc1C2=O	inactive	
CCCc1ccc(OC)cc1	inactive	
CCC(CO)CO	inactive	
Cc1ccc([N+](=O)[O-])cc1S(=O)(=O)O	inactive	
O=C(Cl)c1cc(C(=O)Cl)cc(C(=O)Cl)c1	inactive	
CCCC(=O)OCc1ccccc1	inactive	
SCCc1cnccn1	inactive	
c1ccc(-c2ccccn2)nc1	inactive	
CCCOCCOCCOCCO	inactive	
CCCCCCCCCCCCCCCC(=O)OCC	inactive	

Structure (SMILES)	outcome	AC50
CC(C)c1ccc(C=O)cc1	inactive	
O=S(=O)(O)c1cc(S(=O)(=O)O)c2ccc3c(S(=O)(=O)O)cc(S(=O)(=O)O)c4ccc1c2c43	inactive	
CCC(CC)C(=O)O	inactive	
CC(=O)OCC(C)OC(C)=O (stereo not given)	inactive	
CCc1c(C(=O)O)c(=O)cnn1-c1ccc(Cl)cc1	inactive	
C=C(C)[C@H]1CC=C(C)CC1	inactive	
C=CCCCCCCCCC(=O)OCCCC	inactive	
Oc1ccc(Cl)cc1Cc1cc(Cl)ccc1O		11.1 µM (active)
COC(=O)/C=C\C(=O)O	inactive	
CCCCC(CC)COC(=O)c1ccccc1 (stereo not given)	inactive	
CCCOC(=O)CCCCC(=O)OCCC	inactive	
[Cl][Nd]([Cl])[Cl]	inactive	
CCCCC(CC)COC(=O)c1ccccc1O (stereo not given)	inactive	
CCC(C)C=O (stereo not given)	inactive	
CCN(CC#N)c1cccc(C)c1	inactive	
COCc1c(C(C)C)nc(C(C)C)c(/C=C/[C@@H](O)C[C@@H](O)CC(=O)O)c1-c1ccc(F)cc1	inactive	
NC(=O)N=NC(N)=O	inactive	
N#[N+]c1ccc2c(S(=O)(=O)[O-])cccc2c1O	inactive	
Nc1ccc(N)c(Cl)c1		52.9 µM (active)
C=CC(C)(C)C	inactive	
